Compound activity: PubChem BioAssay, several laboratories
TRPM1 prom inh: inhibitors of MITF-dependent TRPM1 promoter reporter, primary screen, cell-based, SK-MEL-5, single point, luciferase. SK-MEL-5 TRPM1 promoter luciferase, 24 h. inhibition, % at 12.5 µM. 0.83% of 330,000 active. AID 488899, 2010;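 active means mean inhibition across replicates of 60% or more, whatever share of single replicates reaches that level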
KKLEB cytotox: cytotoxicity in KKLEB CF airway cells, primary screen, cytotoxicity control for CF NF-kB inhibitor project, cell-based, uHTS, fluorescence assay plates. KKLEB CF airway cells viability, ATPlite luminescence, overnight; stronger effect = lower value; cells stimulated with P. aeruginosa culture filtrate. activity change (cytotoxicity), % at 5 µM. 0.36% of 360,000 active;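 active means corrected activity change at or below -50% at 5 µM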
Shn3 3UTR inh: reduction of Shn3 3'UTR firefly luciferase signal, primary screen, Schnurri-3 inhibitor project, cell-based, Clone20 osteoblasts, set 2; Clone20 osteoblast Shn3 3'UTR firefly luciferase, 24 h; inhibition, % at 12.5 µM; 0.52% of 360,000 active; AID 588674, 2011;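 active means mean inhibition of at least 75% with every replicate also reaching 75%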
Peg3 prom inh: Peg3 promoter-driven luciferase inhibitors, primary screen, cell-based, HeLa, luciferase luminescence | HeLa PEG-Prom luciferase reporter, overnight | inhibition, % at 20 µM | 1.7% of 360,000 active | AID 588405, 2011;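 active means inhibition of at least 50% at 20 µM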
HIF-2a inh: HIF-2a reporter inhibitors, primary screen, luminescence, 786-0 RCC cells. 786-0 RCC cells HIF-2a reporter, luciferase luminescence, overnight. AID 624352, 2012. inhibition, % at 18.8 µM. 0.72% of 360,000 active;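 active means inhibition of the luminescence signal of 40% or more relative to plate controls, in a single-dose primary screen at 18.75 µM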
CF NFkB inh: inhibitors of PAF-induced NF-kB signaling, primary screen, cell-based, GFP fluorescence, uHTS; inhibition, % at 5 µM; 0.86% of 360,000 active; KKLEB NF-kB-GFP reporter, GFP fluorescence overnight; AID 588850, 2011;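 active means at least 50% inhibition at 5 µM, scaled per plate between neutral and stimulator controls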;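 further: PAF is a Pseudomonas aeruginosa culture filtrate used as stimulus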
HIF-2a conf: HIF-2a reporter inhibitor retest, confirmation, luminescence, 786-0 RCC cells; shares compounds with HIF-2a inh; HIF-2a luciferase reporter luminescence, overnight; inhibition, % at 18.8 µM; 56% of 1,800 active; AID 651580, 2012;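 active means mean inhibition across four replicates of at least 40 percent at the single tested concentration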
HIF-1a counter: HIF-1a luciferase reporter signal reduction – MiaPaCa-2 cells, single concentration, counter-screen for HIF-2a inhibitor project, confirmation; shares compounds with HIF-2a inh; MiaPaCa-2 HIF-1a luciferase reporter, desferoxamine, overnight; inhibition, % at 18.8 µM; 72% of 1,800 active; AID 651589, 2012;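 active means mean inhibition of the reporter signal across four replicates at the single tested dose of 50% or more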
Of the large screens only hits and unclear results are named; the others gave an inactive call (follow-up assays come after a bar, where shown). Shown are actives, neighbours in structure and some others; about 2.8% of the full set was active somewhere.

CCCCCCCCCCCCCCCC[N+](C)(C)C	Shn3 3UTR inh 94, Peg3 prom inh 95, HIF-2a inh 56, CF NFkB inh 75 | HIF-2a conf 42 | HIF-1a counter 79
CCCCCCCSc1cc(OC)c(CCNC)cc1OC	TRPM1 prom inh 102, Shn3 3UTR inh 94, Peg3 prom inh 112, HIF-2a inh 44 | HIF-2a conf inactive | HIF-1a counter 106
CNC(C)Cc1ccccc1Sc1ccc(O)cc1 (stereo not drawn)	HIF-2a inh 50 | HIF-2a conf inactive | HIF-1a counter inactive
COc1ccc(CC2NCC(O)C2OC(C)=O)cc1 (stereo not drawn)	TRPM1 prom inh 91, Shn3 3UTR inh 97, Peg3 prom inh 108, HIF-2a inh 82, CF NFkB inh 80 | HIF-2a conf 85 | HIF-1a counter 105
O=C1NCN(c2ccccc2)C12CCN(C(c1ccccc1)c1nnnn1-c1ccc3c(c1)OCCO3)CC2 (stereo not drawn)	none (no result: TRPM1 prom inh)
CN1CCCN(C(=O)COc2cccc(C(F)(F)F)c2)CC1	none
COc1cc(C[C@@H](C)N)c(OC)cc1I	none
CCN(C(=O)COC(=O)c1cc(C)n(C2CC2)c1C)c1ccccc1	none
